# Screens (PubChem)
# An excerpt weighted towards active compounds, which were near 6.7% of everything screened.
# Pf Dd2 growth – inhibitors of Plasmodium falciparum Dd2 growth; P. falciparum Dd2 growth, SYBR Green, 72 h; hits give low values; activity change, % at 10 µM; hit rate 2.3% among 94,000; in the data active = activity change below about -80%; inconclusive = no clear call, values can overlap the other calls
# T cruzi growth-1 – T. cruzi proliferation inhibition. inhibition, % at 8.34 µM. hit rate 5.9% among 77,000. T. cruzi beta-gal in NIH3T3, GalScreen luminescence, 90 h. AID 624255;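 active = mean inhibition above about 93%, with at least 55% of replicates each passing it, limit read from the data, passing the limit was not always enough; inconclusive = only one of those two conditions holds; inactive = neither condition holds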
# C diff growth – blocks growth of Clostridium difficile. Clostridium difficile clinical isolate growth, OD600, 24 h; hits give low values. growth activity, negative = inhibition, % at 16 µg/mL (by protocol). hit rate 0.25% among 86,000;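 active = mean growth activity at or below -80% and every replicate also at or below -80%; inconclusive = mean at or below -80% but some replicate above -80%; inactive = mean growth activity above -80%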;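 also: 0% = DMSO wells and -100% = levofloxacin 16 µg/mL wells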
# T cruzi growth-2 – Trypanosoma cruzi proliferation inhibition; shares compounds with T cruzi growth-1; T. cruzi beta-gal in NIH3T3, GalScreen luminescence, 90 h; inhibition, % at 8.35 µM; hit rate 72% among 5,600;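 active = mean replicate inhibition above about 95% and at least 55% of replicates individually reaching it, limit read from the data; inconclusive = only one of the two criteria is met; inactive = neither criterion is met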
# T cruzi growth-3 – Trypanosoma cruzi proliferation inhibition | inhibition, % at 2.09 µM | T. cruzi beta-gal in NIH3T3, GalScreen luminescence, 90 h | shares compounds with T cruzi growth-1 | hit rate 21% among 5,600;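 active = mean inhibition above about 95%, with at least 55% of replicates also reaching it, limit read from the data; inconclusive = meets just one of the two conditions; inactive = meets neither condition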;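 also: plate controls were neutral control median for no effect and positive control median for full effect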
# 3T3 cytotox – kills mouse NIH/3T3 fibroblasts; shares compounds with T cruzi growth-1; NIH/3T3 viability, CellTiter-Glo ATP luminescence, 90 h; cytotoxicity (signal decrease), % at 8.35 µM; hit rate 14% among 5,600; AID 651742;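 active = mean signal decrease across replicates above about 35% based on untreated-well scatter, with enough replicates individually passing, limit read from the data; inconclusive = no rule stated though some were filed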;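 also: 0% = median of neutral control wells and 100% = median of positive control wells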
# 3T3 cytotox 2 – cytotoxicity in mouse NIH/3T3 fibroblasts. shares compounds with T cruzi growth-1. NIH/3T3 viability, CellTiter-Glo ATP luminescence, 90 h. inhibition, % at 24.9 µM. hit rate 56% among 5,600. AID 651744;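 active = mean loss of cell viability signal at or above a set limit, and enough replicates individually reaching it; inconclusive = meets only the mean limit or only the replicate share; inactive = meets neither condition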;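 also: 0% = median of neutral control wells and 100% = median of positive control wells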
# Numbers without * were called inactive; ? = inconclusive; nt = no result shown.
SMILES,Pf Dd2 growth,T cruzi growth-1,C diff growth,T cruzi growth-2,T cruzi growth-3,3T3 cytotox,3T3 cytotox 2
C[C@@H]1CCCCO[C@@H](CN(C)Cc2ccc(Cl)c(Cl)c2)[C@@H](C)CN([C@@H](C)CO)C(=O)c2cc(NC(=O)CCC(F)(F)F)ccc2O1,-60,85,18,nt,nt,nt,nt
C/C=C/c1cnc2c(c1)C(=O)N([C@H](C)CO)C[C@H](C)[C@H](CN(C)C(=O)Nc1ccccc1F)O2,30,19,2,nt,nt,nt,nt
COc1cccc(S(=O)(=O)N2CCCCN3[C@H](CO)[C@H](c4ccc(-c5cncnc5)cc4)[C@@H]3C2)c1,33,36,8,nt,nt,nt,nt
N#C[C@H]1[C@@H](c2ccc(C3=CCCCC3)cc2)[C@H](CO)N1C(=O)NC1CCCCC1,30,100*,1,105*,83,41*,54*
CCCC(=O)Nc1ccc2c(c1)C(=O)N(C)[C@@H]1CC[C@@H](CC(=O)NCC3CCCCC3)O[C@H]1CO2,-13,-1,-3,nt,nt,nt,nt
COc1ccc2c3c([nH]c2c1)[C@@H](CO)N(C(=O)C1CCC1)CC31CCN(S(C)(=O)=O)CC1,8,nt,4,nt,nt,nt,nt
C[C@H]1CN([C@@H](C)CO)C(=O)Cc2cc(NC(=O)Cc3ccccc3)ccc2O[C@H]1CN(C)Cc1ccc(-c2ccccc2)cc1,-9,57,9,nt,nt,nt,nt
CCCNC(=O)C[C@@H]1C[C@@H]2c3cc(NC(=O)c4cccnc4)ccc3O[C@@H]2[C@H](CO)O1,6,-53,2,nt,nt,nt,nt
C[C@H]1CN([C@@H](C)CO)C(=O)c2cc(N(C)C)ccc2O[C@H]1CN(C)S(C)(=O)=O,3,20,0,nt,nt,nt,nt
CN1C(=O)c2cc(NC(=O)c3ccccc3)ccc2OC[C@H]2O[C@H](CC(=O)O)CC[C@H]21,-2,-104,-3,nt,nt,nt,nt
Cc1ccccc1-c1ccc(C2[C@H]3CNC[C@@H]2N3Cc2ccc3c(c2)OCO3)cc1 (stereo partly specified),4,nt,0,nt,nt,nt,nt
COc1cccc(S(=O)(=O)N(C)C[C@H]2OCc3cn(nn3)CCCC(=O)N([C@@H](C)CO)C[C@H]2C)c1,-2,43,3,nt,nt,nt,nt
C[C@@H]1CN([C@H](C)CO)C(=O)Cc2cc(NS(=O)(=O)c3ccc(Cl)cc3)ccc2O[C@H]1CN(C)CC1CCCCC1,3,106*,55,96*,?,27,106*
CN1c2ccc(-c3ccc(F)cc3)cc2[C@H]2[C@H](CCN2C(=O)C2CCOCC2)[C@@H]1CO,21,102*,1,104*,69,-3,0
C[C@@H]1CN([C@@H](C)CO)C(=O)c2cc(N(C)C)ccc2O[C@@H](C)CCCCO[C@H]1CN(C)Cc1ccc(C(F)(F)F)cc1,-48,119*,28,110*,108*,4,87*
CC(C)CC#Cc1ccc([C@H]2[C@H]3CN(S(=O)(=O)c4ccc(F)cc4)CCCCN3[C@H]2CO)cc1,11,116*,8,111*,95,21,12
CS(=O)(=O)N1[C@@H]2c3ccc(C4=CCCC4)c(=O)n3C[C@@H]2[C@@H](CO)[C@@H]1C(=O)NCCc1ccncc1,nt,88,1,nt,nt,nt,nt
COc1ccc(S(=O)(=O)N(C)C[C@@H]2OCCCC[C@H](C)Oc3ccc(NS(=O)(=O)c4ccc(Cl)cc4)cc3C(=O)N([C@H](C)CO)C[C@H]2C)cc1,-79,nt,-6,nt,nt,nt,nt
C[C@@H]1CN([C@H](C)CO)C(=O)c2cc(C#CC3CCCC3)cnc2O[C@@H]1CN(C)C(=O)Nc1ccccc1,4,19,2,nt,nt,nt,nt
C[C@@H]1CN([C@@H](C)CO)S(=O)(=O)c2ccc(Br)cc2O[C@H]1CN(C)S(=O)(=O)c1ccc(F)cc1,-22,100*,0,106*,45,23,78*
Cc1noc(C)c1S(=O)(=O)N(C)C[C@@H]1OCCCC[C@H](C)Oc2ccc(NC(=O)NC3CCCCC3)cc2C(=O)N([C@H](C)CO)C[C@H]1C,-3,40,-1,nt,nt,nt,nt
C[C@@H]1CN([C@@H](C)CO)C(=O)c2cc(NC(=O)Cc3ccccc3)ccc2O[C@H]1CN(C)Cc1ccc(C(F)(F)F)cc1,-21,?,-5,101*,65,17,60*
O=C(C[C@@H]1CC[C@@H]2[C@H](COC[C@@H](O)CN2Cc2cc(F)ccc2F)O1)N1CCc2ccccc2C1,-59,65,-5,nt,nt,nt,nt
C/C=C/c1ccc2c(c1)O[C@H](CN(C)C(=O)Nc1ccc(C(F)(F)F)cc1)[C@H](C)CN([C@@H](C)CO)S2(=O)=O,-17,?,3,99*,62,46*,69*
Cc1nn(C)cc1NC(=O)C[C@@H]1CC[C@@H]2[C@H](COc3ccc(NC(=O)NC(C)C)cc3C(=O)N2C)O1,3,18,-2,nt,nt,nt,nt
SMILES,Pf Dd2 growth,T cruzi growth-1,C diff growth,T cruzi growth-2,T cruzi growth-3,3T3 cytotox,3T3 cytotox 2
Cc1noc(C)c1S(=O)(=O)Nc1ccc2c(c1)C(=O)N([C@H](C)CO)C[C@@H](C)[C@H](CN(C)Cc1ccc(C(F)(F)F)cc1)O2,-3,26,1,nt,nt,nt,nt
CCCN(C)C[C@H]1Oc2cc(C#Cc3ccccc3OC)ccc2S(=O)(=O)N([C@@H](C)CO)C[C@H]1C,-63,97*,5,106*,80,7,105*
COc1ccc2c3c([nH]c2c1)[C@@H](CO)N(Cc1ccccc1Cl)CC31CN(C(=O)C2CC2)C1,-71,nt,5,nt,nt,nt,nt
Cc1ccc(-c2ccc3c(c2)O[C@H](CN(C)C(=O)Nc2ccc(F)cc2)[C@H](C)CN([C@H](C)CO)S3(=O)=O)cc1,-52,122*,-5,110*,80,5,66*
Cc1ccc(S(=O)(=O)Nc2ccc3c(c2)C(=O)N([C@@H](C)CO)C[C@H](C)[C@H](CN(C)Cc2ccccc2)OCCCC[C@H](C)O3)cc1,-55,39,2,nt,nt,nt,nt
Cc1noc(C)c1NC(=O)Nc1ccc2c(c1)C(=O)N([C@H](C)CO)C[C@H](C)[C@H](CN(C)C(=O)Cc1ccccc1)OCCCC[C@H](C)O2,-3,106*,-3,35,23,-8,-13
Cc1ccc(-c2ccc3c(c2)O[C@H](CN(C)C(=O)Nc2ccc(F)cc2)[C@@H](C)CN([C@H](C)CO)S3(=O)=O)cc1,9,16,2,nt,nt,nt,nt
Cc1cccc(S(=O)(=O)N2CCCCN3[C@H](CO)[C@@H](c4ccc(C#C[C@@H](C)O)cc4)[C@@H]3C2)c1,-34,66,-2,nt,nt,nt,nt
CCCNC(=O)Nc1ccc2c(c1)OC[C@@H](C)N(C(=O)C1CCCCC1)C[C@H](C)[C@@H](OC)CN(C)C2=O,nt,-8,nt,nt,nt,nt,nt
N#C[C@@H]1[C@H](c2ccc(C3=CCCCC3)cc2)[C@@H](CO)N1C(=O)NC1CCCCC1,37,92,4,nt,nt,nt,nt
CN1c2ccc(C#Cc3cccnc3)cc2[C@@H]2[C@@H](CCN2C(=O)C2CCCC2)[C@@H]1CO,-74,nt,13,nt,nt,nt,nt
C[C@@H]1CN([C@H](C)CO)C(=O)c2cc(/C=C/c3ccccc3)cnc2O[C@H]1CN(C)Cc1ccccc1F,-49,87*,20,103*,?,10,103*
C[C@@H]1CN([C@@H](C)CO)C(=O)c2cc(NC(=O)Nc3ccccc3)ccc2O[C@@H](C)CCCCO[C@H]1CN(C)C(=O)Cc1ccccc1,-34,25,nt,nt,nt,nt,nt
